Laboratory results: PubChem BioAssay (Tox21)
Several values for one entry are separate records, joined by “and”; a condition that tells them apart may be missing. Equal entries are not always repeated. Inconclusive results are not listed. Entries that show only a call come without a potency. Activity calls are given as the source filed them. Calls come from the whole dose curve.

test: qHTS assay for small molecule agonists of the p53 signaling pathway - cell viability (AID 651633); settings: p53RE-bla HCT-116 viability, ATP luminescence, 16 h; series mostly up to 83.3 µM;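 note: p53RE-bla HCT reporter cells with a stable beta-lactamase p53 reporter; nearly all actives have a fitted effect of over 30% in size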
Summary of the method: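 p53RE-bla cells were treated with compound for 16 hours at 37 C. Cytotoxicity was then measured as CellTiter-Glo luminescence after 30 min at room temperature.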

| SMILES | Potency |
| --- | --- |
| Cc1ccccc1Cl | inactive |
| CCCCCCC(=O)O | inactive |
| COc1ccccc1[N+](=O)[O-] | inactive |
| Cc1ccccc1C=O | inactive |
| Nc1cccc(C(F)(F)F)c1 | inactive |
| CCCOC(=O)NCCCN(C)C | inactive |
| COc1ccc(N)c(OC)c1 | inactive |
| Nc1nc(N)c2nc(-c3ccccc3)c(N)nc2n1 | inactive |
| Cc1ccc(Cl)cc1 | inactive |
| CC/C=C(\C(=O)N[C@@H]1C(=O)N2C(C(=O)OCOC(=O)C(C)(C)C)=C(COC(N)=O)CS[C@H]12)c1csc(N)n1 | inactive |
| CC(C)=CCC/C(C)=C/C=O | inactive |
| Cc1nnc(NS(=O)(=O)c2ccc(N)cc2)s1 | inactive |
| CC(=O)OCc1ccc2c(c1)OCO2 | inactive |
| NC(=O)NC(N)=O | inactive |
| CC(=O)c1nccs1 | inactive |
| OCc1ccc(Cl)cc1Cl | inactive |
| CC1(C)C(=O)N(Cl)C(=O)N1Cl | inactive |
| CCc1cccc(CC)c1N | inactive |
| O=C(O)Cc1c[nH]c2ccccc12 | inactive |

| SMILES | Potency |
| --- | --- |
| NC(=O)c1ncn([C@@H]2O[C@H](CO)[C@@H](O)[C@H]2O)n1 | inactive |
| CCCN(CCC)C(=O)SCC | inactive |
| CCOC(=O)CC(=O)OCC | inactive |
| CCCCCCCCCCCCCC(=O)O | inactive |
| CCCCCCCC(=O)O | inactive |
| O=C(c1ccccc1)c1ccc(O)c(O)c1O | inactive |
| O=[N+]([O-])c1ccccc1C(F)(F)F | inactive |
| COc1ccc([C@@H]2CC(=O)c3c(O)cc(O[C@@H]4O[C@H](CO[C@@H]5O[C@@H](C)[C@H](O)[C@@H](O)[C@H]5O)[C@@H](O)[C@H](O)[C@H]4O)cc3O2)cc1OC | inactive |
| CC(=O)OC(C)(C)C1CC=C(C)CC1 (centres undefined) | inactive |
| Cc1ccc(C(C)C)cc1 | inactive |
| c1cnc2c(c1)ccc1cccnc12 | inactive |
| Cc1cc(CC(=O)O)n(C)c1C(=O)c1ccc(Cl)cc1 | inactive |
| C[Si](C)(C)N[Si](C)(C)C | inactive |
| OC[C@H]1O[C@@H](Oc2ccc(O)cc2)[C@H](O)[C@@H](O)[C@@H]1O | inactive |
| CCCCCCCCC(=O)O | inactive |
| CCn1cc(C(=O)O)c(=O)c2cc3c(cc21)OCO3 | inactive |
| Cc1cc(C)cc(O)c1 | inactive |
| Cc1ccc([N+](=O)[O-])cc1N | inactive |
| CC(C)(C)NC[C@H](O)COc1nsnc1N1CCOCC1 | inactive |

test: qHTS assay for small molecules that induce genotoxicity in human embryonic kidney cells expressing luciferase-tagged ATAD5 - cell viability (AID 651634); settings: HEK293T ATAD5-luc cells viability, CellTiter-Fluor, 15.5 h; series mostly up to 83.3 µM; note: nearly all actives have a fitted effect of over 25% in size; note: potency is the fitted concentration of half-maximal effect
Summary of the method: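 Cytotoxicity counter-readout: after 15.5 hr compound treatment at 37C, live-cell protease activity in ATAD5-luciferase HEK293T cells measured by CellTiter-Fluor fluorescence, 30 min development at 37C.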

| SMILES | Potency |
| --- | --- |
| Cc1ccccc1Cl | inactive |
| CCCCCCC(=O)O | inactive |
| COc1ccccc1[N+](=O)[O-] | inactive |
| Cc1ccccc1C=O | inactive |
| Nc1cccc(C(F)(F)F)c1 | inactive |
| CCCOC(=O)NCCCN(C)C | inactive |
| COc1ccc(N)c(OC)c1 | inactive |
| Nc1nc(N)c2nc(-c3ccccc3)c(N)nc2n1 | inactive |
| Cc1ccc(Cl)cc1 | inactive |
| CC/C=C(\C(=O)N[C@@H]1C(=O)N2C(C(=O)OCOC(=O)C(C)(C)C)=C(COC(N)=O)CS[C@H]12)c1csc(N)n1 | inactive |
| CC(C)=CCC/C(C)=C/C=O | inactive |
| Cc1nnc(NS(=O)(=O)c2ccc(N)cc2)s1 | inactive |
| CC(=O)OCc1ccc2c(c1)OCO2 | inactive |
| NC(=O)NC(N)=O | inactive |
| CC(=O)c1nccs1 | inactive |
| OCc1ccc(Cl)cc1Cl | inactive |
| CC1(C)C(=O)N(Cl)C(=O)N1Cl | inactive |
| CCc1cccc(CC)c1N | inactive |
| O=C(O)Cc1c[nH]c2ccccc12 | inactive |

| SMILES | Potency |
| --- | --- |
| NC(=O)c1ncn([C@@H]2O[C@H](CO)[C@@H](O)[C@H]2O)n1 | inactive |
| CCCN(CCC)C(=O)SCC | inactive |
| CCOC(=O)CC(=O)OCC | inactive |
| CCCCCCCCCCCCCC(=O)O | inactive |
| CCCCCCCC(=O)O | inactive |
| O=C(c1ccccc1)c1ccc(O)c(O)c1O | inactive |
| O=[N+]([O-])c1ccccc1C(F)(F)F | inactive |
| COc1ccc([C@@H]2CC(=O)c3c(O)cc(O[C@@H]4O[C@H](CO[C@@H]5O[C@@H](C)[C@H](O)[C@@H](O)[C@H]5O)[C@@H](O)[C@H](O)[C@H]4O)cc3O2)cc1OC | inactive |
| CC(=O)OC(C)(C)C1CC=C(C)CC1 (centres undefined) | inactive |
| Cc1ccc(C(C)C)cc1 | inactive |
| c1cnc2c(c1)ccc1cccnc12 | 6.92 µM (active) and 3.86 µM (active) and 7.7 µM (active) |
| Cc1cc(CC(=O)O)n(C)c1C(=O)c1ccc(Cl)cc1 | inactive |
| C[Si](C)(C)N[Si](C)(C)C | inactive |
| OC[C@H]1O[C@@H](Oc2ccc(O)cc2)[C@H](O)[C@@H](O)[C@@H]1O | inactive |
| CCCCCCCCC(=O)O | inactive |
| CCn1cc(C(=O)O)c(=O)c2cc3c(cc21)OCO3 | inactive |
| Cc1cc(C)cc(O)c1 | inactive |
| Cc1ccc([N+](=O)[O-])cc1N | inactive |
| CC(C)(C)NC[C@H](O)COc1nsnc1N1CCOCC1 | inactive |

test: qHTS assay for small molecule disruptors of the mitochondrial membrane potential - cell viability (AID 720634); settings: HepG2 viability, ATP luminescence (CellTiter-Glo), 1 h; series mostly up to 83.2 µM;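 note: human HepG2 liver cancer cells; nearly all actives have a fitted effect of over 20% in size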
Summary of the method: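 Cytotoxicity was quantified from ATP content by CellTiter-Glo luminescence in the same wells as the MMP dye read-out. HepG2 (2,000 cells/well) were plated overnight and exposed to compounds for 1 hr at 37 C.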

| SMILES | Potency |
| --- | --- |
| Cc1ccccc1Cl | inactive |
| CCCCCCC(=O)O | inactive |
| COc1ccccc1[N+](=O)[O-] | inactive |
| Cc1ccccc1C=O | inactive |
| Nc1cccc(C(F)(F)F)c1 | inactive |
| CCCOC(=O)NCCCN(C)C | inactive |
| COc1ccc(N)c(OC)c1 | inactive |
| Nc1nc(N)c2nc(-c3ccccc3)c(N)nc2n1 | inactive |
| Cc1ccc(Cl)cc1 | inactive |
| CC/C=C(\C(=O)N[C@@H]1C(=O)N2C(C(=O)OCOC(=O)C(C)(C)C)=C(COC(N)=O)CS[C@H]12)c1csc(N)n1 | inactive |
| CC(C)=CCC/C(C)=C/C=O | inactive |
| Cc1nnc(NS(=O)(=O)c2ccc(N)cc2)s1 | inactive |
| CC(=O)OCc1ccc2c(c1)OCO2 | inactive |
| NC(=O)NC(N)=O | inactive |
| CC(=O)c1nccs1 | inactive |
| OCc1ccc(Cl)cc1Cl | inactive |
| CC1(C)C(=O)N(Cl)C(=O)N1Cl | inactive |
| CCc1cccc(CC)c1N | inactive |
| O=C(O)Cc1c[nH]c2ccccc12 | inactive |

| SMILES | Potency |
| --- | --- |
| NC(=O)c1ncn([C@@H]2O[C@H](CO)[C@@H](O)[C@H]2O)n1 | inactive |
| CCCN(CCC)C(=O)SCC | inactive |
| CCOC(=O)CC(=O)OCC | inactive |
| CCCCCCCCCCCCCC(=O)O | inactive |
| CCCCCCCC(=O)O | inactive |
| O=C(c1ccccc1)c1ccc(O)c(O)c1O | inactive |
| O=[N+]([O-])c1ccccc1C(F)(F)F | inactive |
| COc1ccc([C@@H]2CC(=O)c3c(O)cc(O[C@@H]4O[C@H](CO[C@@H]5O[C@@H](C)[C@H](O)[C@@H](O)[C@H]5O)[C@@H](O)[C@H](O)[C@H]4O)cc3O2)cc1OC | inactive |
| CC(=O)OC(C)(C)C1CC=C(C)CC1 (centres undefined) | inactive |
| Cc1ccc(C(C)C)cc1 | inactive |
| c1cnc2c(c1)ccc1cccnc12 | inactive |
| Cc1cc(CC(=O)O)n(C)c1C(=O)c1ccc(Cl)cc1 | inactive |
| C[Si](C)(C)N[Si](C)(C)C | inactive |
| OC[C@H]1O[C@@H](Oc2ccc(O)cc2)[C@H](O)[C@@H](O)[C@@H]1O | inactive |
| CCCCCCCCC(=O)O | inactive |
| CCn1cc(C(=O)O)c(=O)c2cc3c(cc21)OCO3 | inactive |
| Cc1cc(C)cc(O)c1 | inactive |
| Cc1ccc([N+](=O)[O-])cc1N | inactive |
| CC(C)(C)NC[C@H](O)COc1nsnc1N1CCOCC1 | inactive |
